Shown are actives, neighbours in structure and some others; about 9.9% of the full set was active somewhere.
Tau fibril FP – tau fibrillization inhibition (FP). AID 1468. K18 P301L tau heparin fibrillization, Alexa594 FP, 6 h. P10636. 280,000 compounds, 0.39% hits. Potency, µM (series often up to 57.7 µM), without a hit: at the top dose activity, negative = inhibition, hits mostly inhibitors; active means well fitted curve in the direction sought with a large enough effect; inconclusive means small, poorly fitted or top-dose-only effect, or another doubt; inactive means no such curve, though single readings can be large; an effect the other way counts as inactive or inconclusive; further: nearly all actives have a fitted effect of over 55% in size
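FP of Alexa 594-tau after heparin (20 uM) induction. Substrate: human K18 P301L, 15 uM unlabeled, 0.24 uM labeled. Buffer 100 mM sodium acetate pH 7. 6 hr, 37 C.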
JMJD2E inh – JMJD2E (human) inhibition; B2RXH2; JMJD2E catalytic domain, FDH-coupled NADH fluorescence (FDH is formaldehyde dehydrogenase); Potency, µM (doses to about 57.1 µM), for the others: top-dose activity change, negative = inhibition, actives largely listed as inhibitors; 230,000 compounds, 1.6% hits; AID 2147;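 further: 0% = wells with enzyme and -100% = buffer wells without enzyme; nearly all actives have a fitted effect of over 50% in size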
Target sequence (B2RXH2 1-337 limits assumed): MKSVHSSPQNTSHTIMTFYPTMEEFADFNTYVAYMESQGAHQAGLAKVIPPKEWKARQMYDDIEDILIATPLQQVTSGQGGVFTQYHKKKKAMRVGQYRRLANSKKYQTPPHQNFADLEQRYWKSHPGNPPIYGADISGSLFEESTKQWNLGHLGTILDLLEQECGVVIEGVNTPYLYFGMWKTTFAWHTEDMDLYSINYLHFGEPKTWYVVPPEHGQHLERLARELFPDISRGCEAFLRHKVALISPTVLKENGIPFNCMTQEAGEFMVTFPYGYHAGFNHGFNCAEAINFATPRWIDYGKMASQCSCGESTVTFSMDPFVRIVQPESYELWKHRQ
ALDH1A1 block – ALDH1A1 (human) enzyme inhibition; P00352; Purified ALDH1A1, NADH fluorescence, propionaldehyde substrate; Potency, µM (series often up to 75.3 µM), for the others: top-dose activity, negative = inhibition, usual class: inhibitors; 220,000 compounds, 7.3% hits; AID 1030;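 further: plate controls were no enzyme wells and a reference inhibitor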
Tau fluor counter – counter-screen for tau fibril formation inhibitors | tau K18 P301L Alexa594 fluorescence, heparin fibrillization | Potency, µM (top dose mostly 57.7 µM), inactives show at the highest dose activity change, negative = decrease | 280,000 compounds, 0.93% hits; active means well fitted curve in the direction sought with a large enough effect; inconclusive means small, poorly fitted or top-dose-only effect, or another doubt; inactive means no such curve, though single readings can be large; an effect the other way counts as inactive or inconclusive; further: nearly all actives have a fitted effect of over 55% in size
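Human tau K18 P301L (15 uM unlabeled, 0.24 uM Alexa 594-labeled) in 100 mM sodium acetate pH 7 with 20 uM heparin, 6 hr at 37 C. ThT 30 uM added, 1 hr ambient; Alexa 594 FP and total fluorescence read at 555/632 nm.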
Tau ThT inhib – blocks human tau fibril formation measured by thioflavin T; P10636; recombinant tau K18 P301L, heparin-induced fibrillization, ThT fluorescence; Potency, µM (highest dose often 57.4 µM), without a hit: top-dose activity, negative = inhibition, hits mostly inhibitors; 270,000 compounds, 2.1% hits; AID 1460; active means well fitted curve in the direction sought with a large enough effect; inconclusive means small, poorly fitted or top-dose-only effect, or another doubt; inactive means no such curve, though single readings can be large; an effect the other way counts as inactive or inconclusive; further: nearly all actives have a fitted effect of over 55% in size
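Using a mix of unlabeled (15 uM) and Alexa 594-labeled (0.24 uM) tau K18 P301L, heparin-triggered fibrillization over 6 hr at 37 C was scored by ThT fluorescence.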
HPGD block – inhibitors of human 15-hydroxyprostaglandin dehydrogenase (HPGD) | Potency, µM, without a hit: at the top dose activity change, negative = inhibition, hits mostly inhibitors | P15428 | purified HPGD, NADH fluorescence kinetic, PGE2 substrate | 150,000 compounds, 4.3% hits
Target sequence (P15428 whole entry, looked up): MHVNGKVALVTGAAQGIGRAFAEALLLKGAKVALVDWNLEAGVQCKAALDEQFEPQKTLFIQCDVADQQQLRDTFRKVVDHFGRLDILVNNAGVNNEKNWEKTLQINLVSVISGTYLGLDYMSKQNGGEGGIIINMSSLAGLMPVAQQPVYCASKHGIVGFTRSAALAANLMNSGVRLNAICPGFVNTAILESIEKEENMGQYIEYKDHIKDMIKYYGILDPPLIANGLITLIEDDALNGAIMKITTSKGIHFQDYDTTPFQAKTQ
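NADH formation kinetics: reaction with 30 uM PGE2 and 1 mM NAD+ (final), 20 nM enzyme, Tris-HCl pH 8 with Tween 20, after 15 min compound preincubation at room temperature. Fluorescence change, last versus first of five reads.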
An asterisk follows results filed as active; ? = inconclusive; . = no result shown; [ ] = dose if it differs, or a comment. Unless noted, the call rests on the fitted dose curve; in most records, active means well fitted inhibition curve with a large enough effect (not every such curve was filed as active); inconclusive means small, poorly fitted or top-dose-only effect, or another doubt; inactive means no such curve, though single readings can be large or run the other way. Unless noted, on the % scale 0 is the no-effect control and ±100 the full control effect; potency means the concentration at half of the fitted maximal effect.

SMILES	Tau fibril FP	JMJD2E inh	ALDH1A1 block	Tau fluor counter	Tau ThT inhib	HPGD block
O=[N+]([O-])c1ccc(-c2ccc(/C=N/Nc3nc(NCc4ccccc4)nc(N4CCOCC4)n3)o2)cc1	?	-4%	?	?	2.8µM*	.
CC(C)n1c(=O)[nH][nH]c1=S	?	3.2µM*	0.79µM*	-26%	28µM*	.
O=C(COC(=O)c1ccc(S(=O)(=O)Nc2ccccc2)cc1)NCCC1=CCCCC1	2%	-11%	0%	-27%	-5%	-11%
COc1ccc(C(=O)NCc2nnc(SCC(=O)Nc3ccc(F)cc3)n2-c2ccccc2)cc1	-3%	.	.	?	-22%	.
Cc1cc(C)cc(-n2c(O)c(C=NC3CCS(=O)(=O)C3)c3ccccc3c2=O)c1 (centres undefined)	7%	5%	-4%	-2%	-7%	-14%
CS(=O)(=O)N1CCC2(CCCN(c3ncccn3)C2)CC1	.	.	0%	.	.	-19%
CCN(CC)C(=O)CSc1nc2c(sc(=S)n2-c2ccccc2)c(=O)[nH]1	3%	-2%	?	-6%	-11%	.
CC(C)c1cc(C(=O)Nc2sc3c(c2C#N)CCC3)no1	-2%	0%	18µM*	-18%	-18%	?
Cc1ccc(C(=O)Nc2ccc(N3CCCC3)cc2)c(C)c1	2%	25µM*	?	-26%	14µM*	.
CSc1ccc(C(=S)N2CCN(Cc3ccccc3)CC2)cc1	7%	3%	2.2µM*	-25%	-18%	?
Cc1ccc(NC(=O)COC(=O)/C=C/c2ccc(Br)o2)cc1S(=O)(=O)N(C)C	-9%	-8%	20µM*	?	-11%	.
CCN(CC)c1ccc(NS(=O)(=O)c2ccc3c(c2)oc(=O)n3C)c(C)c1	6%	?	?	-27%	-8%	13µM*
Cc1cccc(NC(=O)N2CCN(Cc3ccc4c(c3)OCO4)CC2)c1C	0%	0%	7%	5%	-2%	.
O=C(NC(=S)NCCO)c1sc2ccccc2c1Cl	5%	-8%	?	9%	8%	.
COc1ccc(OCCn2nnc3sc4c(c3c2=O)CCCC4)cc1	-1%	.	.	-26%	?	.
CC1(C)OC(c2ccccc2)=C/C(=C\C=N\NC(=O)c2ccncc2)O1	?	22µM*	.	?	11µM*	.
O=C1c2cccc3cccc(c23)C(=O)N1c1cccnc1	13µM*	-9%	3%	?	-7%	.
COc1ccc(-n2c(C)cc(C(=O)COC(=O)Cn3cnc4ccccc43)c2C)cc1	2%	-3%	13µM*	-6%	?	-29%
C=CCOC(=O)NC(c1ccc(F)c(F)c1)S(=O)(=O)c1ccc(Cl)cc1 (centres undefined)	0%	10%	5%	-5%	-3%	-6%
C=CCNC(=O)CCCOc1cc(C)ccc1C	-9%	-21%	1%	-10%	-4%	14µM*
CC(C)CN1CCC(=O)N(CCSc2ccc(Br)cc2)CC1	-7%	-1%	.	2%	4%	.
Cc1cccn2c(CN(C)C3CCOC3)c(C(=O)N3CCCCC3)nc12 (centres undefined)	7%	-9%	5%	-2%	-4%	.
COc1ccc(-c2nn3c(C4CCCCC4)nnc3s2)cc1OC	6%	?	13µM*	1%	2%	?
Cc1ccc2scc(N3CCN(c4cccc(C(F)(F)F)c4)CC3)c(=O)c2c1	0%	.	.	-4%	?	.
CCN(CC)CCN(C)C(=O)CCc1nnc(-c2ccc(C)s2)o1	1%	0%	-92%	-3%	-2%	.
SMILES	Tau fibril FP	JMJD2E inh	ALDH1A1 block	Tau fluor counter	Tau ThT inhib	HPGD block
O=C(Nc1cc(S(=O)(=O)N2CCOCC2)ccc1N1CCCC1)c1ccc2c(c1)S(=O)(=O)c1ccccc1C2=O	?	-5%	2.2µM*	?	25µM*	.
CC(=O)Nc1cccc(-c2cc(-c3c(Cl)cccc3Cl)no2)c1	?	0%	.	?	3%	.
N#CC1=C(N)SC(N)=C(C#N)C1c1c(Cl)cccc1Cl	-9%	?	22µM*	-18%	?	?
CC1CCCCN1C(=O)C1CC(c2ccc(F)cc2)=NO1 (centres undefined)	-3%	6%	0.32µM*	-18%	-19%	.
COc1ccc(-c2noc(-c3ccc(N4CCCCC4)c([N+](=O)[O-])c3)n2)cc1	-9%	.	.	-4%	9%	.
CCOc1ccc(C2C(C(=O)Nc3ccc(OC)cc3)=C(C)Nc3nc(SCc4ccc(Cl)cc4)nn32)cc1 (centres undefined)	-13%	.	.	0%	?	.
COc1ccc(Cn2nnc3c(=O)[nH]c(C4CCCN(C(=O)c5ccc(C)cc5)C4)nc32)cc1 (centres undefined)	-3%	.	.	-5%	-11%	.
Oc1cc(CN2COc3ccccc32)c(O)cc1CNC1CCCCC1	.	.	-2%[13.5 µM]	.	.	1.6µM*
CCN(CC)C(C)CN1c2ccccc2Sc2ccccc21 (centres undefined)	11%	?	?	20µM*[quencher]	?	?
Cc1nn(C)c(C(=O)NNC(=S)NCc2ccco2)c1Cl	-9%	4%	1%	-1%	-3%	35µM*
Cc1ccc(NC(=O)Cn2c(=O)c(CNc3ccccc3)cc3cc4c(cc32)OCCO4)cc1	?	.	.	?	-13%	.
CC(=O)c1ccc(NC(=O)CSc2nnc(Cc3cccn3C)n2-c2ccc(F)cc2)cc1	5%	1%	13µM*	-20%	-11%	1%
CCn1c2ccccc2c2nnc(NN)nc21	?	-21%	16µM*	-11%	14µM*	-16%
CCn1nnnc1SCC(=O)c1cc(OC)ccc1OC	-1%	1%	14µM*	2%	-2%	-22%
CCOc1cc(C=O)cc(Cl)c1OCC(N)=O	4%	-8%	7.1µM*	-3%	-8%	.
CCc1cccc(NC(=O)CCn2nc(C)cc2C)c1	-2%	.	.	-3%	0%	.
COc1cc(OC)cc(C(=O)N2CC(=O)Nc3ccc(Cl)cc3C2c2ccccc2)c1 (centres undefined)	-15%	.	.	-13%	-5%	.
Cc1cc(O)ccc1Nc1nc(-c2sc(N)nc2C)cs1	?	?	8.9µM*	?	13µM*	16µM*
CC(C)CC(=O)NC(c1cccs1)c1ccc2cccnc2c1O (centres undefined)	-4%[2.34 µM]	1%	-10%	8%[2.34 µM]	8%	.
Cc1ccsc1/C=C1/SC(N2CC(C)OC(C)C2)=NC1=O (centres undefined)	-2%	1%	11µM*	-7%	?	32µM*

Screening data (PubChem BioAssay)
